Results: PubChem BioAssay AID1159580 (chemical genetic matrix, 2015)
In all, about 5,500 compounds went through this assay and about 2,000 (36%) were called active. Inconclusive results (about 18%) are left out. Rule as the data show it: active = normalized growth mostly below about 0.91 (no sharp cut-off); inconclusive = no clear call, values can overlap the other calls; inactive = mostly above about 0.92. The list shows a part of the results.

Experiment: chemical genetic growth profiling, strain panel (AID 1159580);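 also: tested at 20 µM; growth read once vehicle control cultures reached saturation at 30 °C; 1 = growth at the plate median or of vehicle wells; lower values mean less growth of the strain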
Conditions: S. cerevisiae deletion strains, growth OD
[1] = locus YAL040C, strain CLN3, stronger effect = lower value
[2] = locus YCL061C, strain MRC1 (second series), stronger effect = lower value
[3] = locus YDR363W, strain ESC2, stronger effect = lower value
[4] = locus YER002W, strain NOP16, stronger effect = lower value
[5] = locus YGR078C, strain PAC10, stronger effect = lower value
[6] = locus YMR307W, strain GAS1, stronger effect = lower value
[7] = locus YNL128W, strain TEP1, stronger effect = lower value
[8] = locus YNL153C, strain GIM3, stronger effect = lower value
[9] = locus YNL175C, strain NOP13, stronger effect = lower value
[10] = locus YNL197C, strain WHI3, stronger effect = lower value
[11] = locus YNL224C, strain SQS1, stronger effect = lower value
[12] = locus YOR083W, strain WHI5 (second series), stronger effect = lower value
[13] = locus YPL241C, strain CIN2, stronger effect = lower value

Measured: normalized growth

C[C@@H]1C(=O)NC2=Nc3cccc(Cl)c3CN21
inactive: locus YAL013W, strain DEP1, stronger effect = lower value 0.983 | [1] 1 | [2] 1 | locus YDR150W, strain NUM1, stronger effect = lower value 1.01 | [3] 1 | [4] 1 | [5] 1 | locus YGR229C, strain SMI1, stronger effect = lower value 1 | [6] 1 | [7] 1.01 | [8] 0.982 | [9] 0.992 | [10] 1 | [11] 1 | locus YNL322C, strain KRE1, stronger effect = lower value 0.997 | [12] 1.01 | locus YPL055C, strain LGE1, stronger effect = lower value 1.02 | [13] 1

O=C1CN2Cc3c(ccc(Cl)c3Cl)N=C2N1
inactive: locus YAL021C, strain ccr4, stronger effect = lower value 0.988 | locus YAL026C, strain drs2, stronger effect = lower value 0.976 | locus YAL030W, strain snc1, stronger effect = lower value 0.987 | locus YBL061C, strain skt5, stronger effect = lower value 1 | locus YBR009C, strain hhf1, stronger effect = lower value 0.966 | locus YBR023C, strain chs3, stronger effect = lower value 0.983 | locus YBR171W, strain sec66, stronger effect = lower value 0.967 | locus YBR231C, strain swc5, stronger effect = lower value 0.982 | locus YBR279W, strain paf1, stronger effect = lower value 0.978 | locus YCL011C, strain gbp2, stronger effect = lower value 0.975 | locus YCL016C, strain dcc1, stronger effect = lower value 0.978 | locus YCL061C, strain MRC1, stronger effect = lower value 0.984 | locus YCL069W, strain vba3, stronger effect = lower value 0.986 | locus YCR088W, strain abp1, stronger effect = lower value 1.03 | locus YDL005C, strain med2, stronger effect = lower value 0.96 | locus YDL040C, strain nat1, stronger effect = lower value 0.986 | locus YDR001C, strain nth1, stronger effect = lower value 1.05 | locus YDR069C, strain doa4, stronger effect = lower value 0.972 | locus YDR137W, strain rgp1, stronger effect = lower value 0.962 | locus YDR159W, strain sac3, stronger effect = lower value 0.965 | locus YDR195W, strain ref2 0.961 | locus YDR297W, strain sur2, stronger effect = lower value 0.97 | locus YDR334W, strain swr1, stronger effect = lower value 0.99 | locus YDR335W, strain msn5, stronger effect = lower value 1.01 | locus YDR392W, strain spt3, stronger effect = lower value 0.952 | locus YEL003W, strain gim4, stronger effect = lower value 0.98 | locus YEL061C, strain CIN8 (second series), stronger effect = lower value 1.04 | locus YER015W, strain faa2, stronger effect = lower value 1.03 | locus YER016W, strain bim1, stronger effect = lower value 0.979 | locus YER155C, strain BEM2 (second series), stronger effect = lower value 1.02 | locus YFR010W, strain ubp6, stronger effect = lower value 1.02 | locus YGL167C, strain pmr1, stronger effect = lower value 0.968 | locus YGL173C, strain kem1, stronger effect = lower value 0.972 | locus YGL227W, strain vid30, stronger effect = lower value 0.969 | locus YGL240W, strain doc1, stronger effect = lower value 0.97 | locus YGL253W, strain hxk2, stronger effect = lower value 0.987 | locus YHR013C, strain ard1, stronger effect = lower value 0.956 | locus YHR027C, strain rpn1, stronger effect = lower value 0.996 | locus YHR030C, strain SLT2, stronger effect = lower value 0.984 | locus YHR079C, strain IRE1, stronger effect = lower value 0.996 | locus YHR142W, strain chs7, stronger effect = lower value 1.04 | locus YJL092W, strain hpr5, stronger effect = lower value 0.983 | locus YJL095W, strain BCK1 (second series), stronger effect = lower value 0.982 | locus YJL095W, strain BCK1, stronger effect = lower value 0.973 | locus YJL115W, strain asf1, stronger effect = lower value 1.08 | locus YJL129C, strain trk1, stronger effect = lower value 0.978 | locus YJL154C, strain vps35, stronger effect = lower value 0.976 | locus YJL164C, strain tpk1, stronger effect = lower value 0.999 | locus YJL166W, strain qcr8, stronger effect = lower value 0.993 | locus YJL187C, strain SWE1, stronger effect = lower value 0.977 | locus YJR066W, strain TOR1, stronger effect = lower value 0.929 | locus YKL160W, strain elf1, stronger effect = lower value 0.996 | locus YKR026C, strain gcn3, stronger effect = lower value 0.97 | locus YKR091W, strain srl3, stronger effect = lower value 0.987 | locus YLL001W, strain dnm1, stronger effect = lower value 0.956 | locus YLL026W, stronger effect = lower value 0.975 | locus YLL041C, strain sdh2, stronger effect = lower value 0.975 | locus YLR027C, strain aat2, stronger effect = lower value 0.991 | locus YLR113W, strain HOG1, stronger effect = lower value 1.01 | locus YLR221C, strain rsa3, stronger effect = lower value 1 | locus YLR258W, strain gsy2, stronger effect = lower value 0.979 | locus YLR262C, strain YPT6 (second series), stronger effect = lower value 0.985 | locus YLR320W, strain mms22, stronger effect = lower value 1.01 | locus YLR357W, strain rsc2, stronger effect = lower value 0.925 | locus YLR370C, strain arc18, stronger effect = lower value 0.97 | locus YLR384C, strain iki3, stronger effect = lower value 1.02 | locus YML120C, strain ndi1, stronger effect = lower value 0.996 | locus YMR058W, strain fet3, stronger effect = lower value 0.978 | locus YMR125W, strain sto1, stronger effect = lower value 0.92 | locus YMR129W, stronger effect = lower value 0.964 | locus YMR205C, strain PFK2, stronger effect = lower value 0.949 | locus YMR231W, strain pep5, stronger effect = lower value 0.968 | locus YNL071W, strain lat1, stronger effect = lower value 0.985 | locus YNL183C, strain NPR1, stronger effect = lower value 0.941 | locus YNL209W, strain ssb2, stronger effect = lower value 0.987 | locus YNL248C, strain rpa49, stronger effect = lower value 0.997 | locus YNL322C, strain KRE1 (second series), stronger effect = lower value 0.985 | locus YNR049C, strain mso1, stronger effect = lower value 1.02 | locus YOR001W, strain rrp6, stronger effect = lower value 0.996 | locus YOR070C, strain gyp1, stronger effect = lower value 1.03 | locus YOR080W, strain dia2, stronger effect = lower value 0.963 | locus YOR083W, strain WHI5, stronger effect = lower value 0.999 | locus YOR106W, strain vam3, stronger effect = lower value 0.991 | locus YOR231W, strain MKK1, stronger effect = lower value 0.989 | locus YOR265W, strain rbl2, stronger effect = lower value 0.988 | locus YOR270C, strain vph1, stronger effect = lower value 0.957 | locus YOR290C, strain snf2, stronger effect = lower value 0.957 | locus YPL051W, strain arl3, stronger effect = lower value 1 | locus YPL078C, strain atp4, stronger effect = lower value 0.995 | locus YPL106C, strain sse1, stronger effect = lower value 0.958 | locus YPL240C, strain hsp82, stronger effect = lower value 0.97 | locus YPL256C, strain CLN2, stronger effect = lower value 1.01
active: locus YEL037C, strain rad23, stronger effect = lower value 1.09 [resistant] | locus YER111C, strain swi4, stronger effect = lower value 1.1 [resistant] | locus YLR342W, strain FKS1, stronger effect = lower value 1.11 [resistant]

CN1CC(O)C(O)C(O)C1CO (stereo unspecified)
inactive: [1] 1 | [2] 1 | [3] 0.997 | [4] 1.01 | [5] 1.01 | [6] 0.998 | [7] 0.975 | [8] 1.01 | [9] 0.992 | [10] 1 | [11] 0.992 | [12] 1 | [13] 1.01
